Test results reported in PubChem BioAssay AID1345085 (National Center for Advancing Translational Sciences (NCATS), 2018).
Records with an inconclusive call do not appear. Activity calls are given as the source filed them. Calls come from the whole dose curve; as a rule, active = well fitted cell-killing curve with a large enough effect; inconclusive = small, poorly fitted or top-dose-only effect, or effect the other way; inactive = no such curve, though single readings can be large or run the other way.

Tested on: JEG-3
Test: Confirmatory qHTS for gynecologic anti-cancer compounds from libraries of approved drugs and bioactive compounds; note: nearly all actives have a fitted effect of over 55% in size
Settings: gynecologic cancer cell panel viability, ATPlite luminescence, 48 h; series mostly up to 57.6 µM
How it was run: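 IC50 values derive from an ATPlite ATP-content luminescence assay following 48 h treatment at 37 C. Each compound ran as an 11-concentration, threefold series (57.5 uM to 0.977 nM); HEK 293T served as control line for selectivity index.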
Potency is the fitted concentration of half-maximal effect.

Row | SMILES | Potency
1 | Cc1[nH]c2ccccc2c1CCNCc1ccc(/C=C/C(=O)NO)cc1 | 0.193 µM (active)
2 | CNc1nc(Nc2ccc(C(=O)N3CCOCC3)cc2OC)ncc1Cl | inactive
3 | CCCCc1oc2ccccc2c1C(=O)c1cc(I)c(OCCN(CC)CC)c(I)c1 | 70.8 µM (active)
4 | CCC1=CC2CN(C1)Cc1c([nH]c3ccccc13)[C@@](C(=O)OC)(c1cc3c(cc1OC)N(C)[C@H]1[C@@](O)(C(=O)OC)[C@H](OC(C)=O)[C@]4(CC)C=CCN5CC[C@]31[C@@H]54)C2 (stereo partly drawn) | 0.0943 µM (active)
5 | Cc1ccc(C(=O)N(CCCN)C(c2oc3cc(Cl)ccc3c(=O)c2Cc2ccccc2)C(C)C)cc1 (stereo not drawn) | 0.109 µM (active)
6 | CC1=C(/C=C/C(C)=C/C=C/C(C)=C/C(=O)Nc2ccc(O)cc2)C(C)(C)CCC1 | 21.7 µM (active)
7 | Fc1cc(-c2cccc3ncc(-c4cnn(C5CCNCC5)c4)nc23)cc(F)c1CN1CCOCC1 | 30.6 µM (active)
8 | COc1cc2c(NC3CCN(C(C)C)CC3)nc(C3CCCCC3)nc2cc1OCCCN1CCCC1 | 10.9 µM (active)
9 | COc1cccc2cc(-c3nc(C4CCC(C(=O)O)CC4)n4ncnc(N)c34)[nH]c12 (stereo not drawn) | inactive
10 | COc1ccc(-c2nc3ccc(C4=NNC(=O)CC4C)cc3[nH]2)cc1 (stereo not drawn) | 21.7 µM (active)
11 | CCOc1cc2ncc(C#N)c(Nc3ccc(F)c(Cl)c3)c2cc1NC(=O)/C=C/CN(C)C | 30.6 µM (active)
12 | Cc1cnc(Nc2ccc(CN3CCOCC3)cc2)nc1Nc1cccc(S(=O)(=O)NC(C)(C)C)c1 | 9.68 µM (active)
13 | CN[C@@H](C)C(=O)N[C@H]1CN(C(=O)CC(C)C)CC[C@H]2CC[C@@H](C(=O)NC(c3ccccc3)c3ccccc3)N2C1=O | inactive
14 | CC(C)Nc1cc(-c2c[nH]c(C(=O)N[C@H](CO)c3cccc(Cl)c3)c2)c(Cl)cn1 | 27.3 µM (active)
15 | Cc1cncc2cccc(S(=O)(=O)N3CCCN(C(=O)CN)C[C@@H]3C)c12 | inactive
16 | CCN(CC)CCCC(C)Nc1ccnc2cc(Cl)ccc12 (stereo not drawn) | inactive
17 | CS(=O)(=O)c1ccc(-c2cnc(N)c(C(=O)Nc3ccccc3)n2)cc1 | inactive

Row | SMILES | Potency
18 | COc1ccc2c(c1)c(CC(=O)O)c(C)n2C(=O)c1ccc(Cl)cc1 | inactive
19 | CC(C)C[C@H](NC(=O)[C@H](Cc1ccccc1)NC(=O)c1cnccn1)B(O)O | 0.217 µM (active)
20 | CC(=O)O[C@H]1C(=O)[C@@]2(C)[C@H]([C@H](OC(=O)c3ccccc3)[C@]3(O)C[C@H](OC(=O)[C@H](O)[C@@H](NC(=O)c4ccccc4)c4ccccc4)C(C)=C1C3(C)C)[C@]1(OC(C)=O)CO[C@@H]1C[C@@H]2O | 0.0259 µM (active)
21 | Cc1csc(NC(=O)c2sc3nc4c(c(C(F)(F)F)c3c2N)CCC4)n1 | 13.7 µM (active)
22 | CC(=O)NCC(=O)N1C2CCC1c1cc(Nc3ncc(C(F)(F)F)c(NC4CCC4)n3)ccc12 (stereo not drawn) | 19.3 µM (active)
23 | CN(C)C/C=C/C(=O)Nc1cc2c(Nc3ccc(F)c(Cl)c3)ncnc2cc1OC1CCOC1 (stereo not drawn) | 19.3 µM (active)
24 | COCCOc1nc(-c2ccc(Cl)c(Cl)c2)n(-c2ccc(NC(=O)CCl)cc2)n1 | 19.3 µM (active)
25 | Cc1cnc(Nc2ccc(F)cc2Cl)nc1-c1c[nH]c(C(=O)NC(CO)c2cccc(Cl)c2)c1 (stereo not drawn) | inactive
26 | COc1ccc(OC)c(-c2nnc3ccc(-c4ccc(OC)c(O[C@@H]5CCOC5)c4)nn23)c1 | 4.85 µM (active)
27 | Cn1cc(-c2[nH]c3cc(NC(=O)[C@H](N)C4CCCCC4)cc4c3c2C=NNC4=O)cn1 | 7.69 µM (active)
28 | CC(C)C[C@H](NC(=O)[C@H](CCc1ccccc1)NC(=O)CN1CCOCC1)C(=O)N[C@@H](Cc1ccccc1)C(=O)N[C@@H](CC(C)C)C(=O)[C@@]1(C)CO1 | 17.2 µM (active)
29 | Nc1nc(Cl)nc2c1ncn2C1OC(CO)C(O)C1F (stereo not drawn) | 2.17 µM (active)
30 | O=C1c2c(O)ccc(O)c2C(=O)c2c(NCCNCCO)ccc(NCCNCCO)c21 | 2.43 µM (active)
31 | Cc1nc2ccc(CN(C)c3ccc(C(=O)NC(CCC(=O)O)C(=O)O)s3)cc2c(=O)[nH]1 (stereo not drawn) | inactive
32 | Cc1cc(C(=O)N2CCN(c3cccc(Cl)c3)CC2)n(-c2ccccc2)n1 | 3.43 µM (active)
33 | COc1ccc(CCC(=O)c2c(O)cc(O[C@@H]3O[C@H](CO)[C@@H](O)[C@H](O)[C@H]3O[C@@H]3O[C@@H](C)[C@H](O)[C@@H](O)[C@H]3O)cc2O)cc1O | inactive
